Assay outcomes from PubChem BioAssay.
Rows were chosen to be rich in hits. Some 1.6% of all compounds tested hit in one or more screens of this group.
DYRK1A inh: rat Dyrk1A kinase inhibitors, primary screen, biochemical, single point, plate reader | ADP-Glo luminescence, NFATc1 peptide | Dual specificity tyrosine-phosphorylation-regulated kinase 1A (Rattus norvegicus), Q63470 | inhibition, % at 12.5 µM | actives 0.43% (n = 310,000); in the data active = inhibition above about 50%;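 note: plate controls were vehicle with enzyme for no effect and no enzyme for full effect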
B2AR ag: beta2AR agonists driving receptor internalization, primary screen, cell-based, FAP fluorogen, flow cytometry; AID 504454, 2011; Beta-2 adrenergic receptor (Homo sapiens), P07550; response, % (no concentration beside the values); Am2.2-beta2AR cells; actives 0.43% (n = 340,000);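 active = response above a set limit, near 3 SD of response in nonfluorescent compounds, cut at about 42% in these data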
dFosB act: activators of delta FosB homodimer, primary screen, biochemical, fluorescence polarization, TAMRA-CDK5 oligo, single point | purified delta FosB; percent of positive-control signal above neutral wells | activation, % at 25 µM | actives 0.99% (n = 340,000) | AID 493131, 2011;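 active = mean activation above about 17%, with every replicate also reaching it, limit read from the data, passing the limit was not always enough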
Target sequence (P13346 whole entry, looked up): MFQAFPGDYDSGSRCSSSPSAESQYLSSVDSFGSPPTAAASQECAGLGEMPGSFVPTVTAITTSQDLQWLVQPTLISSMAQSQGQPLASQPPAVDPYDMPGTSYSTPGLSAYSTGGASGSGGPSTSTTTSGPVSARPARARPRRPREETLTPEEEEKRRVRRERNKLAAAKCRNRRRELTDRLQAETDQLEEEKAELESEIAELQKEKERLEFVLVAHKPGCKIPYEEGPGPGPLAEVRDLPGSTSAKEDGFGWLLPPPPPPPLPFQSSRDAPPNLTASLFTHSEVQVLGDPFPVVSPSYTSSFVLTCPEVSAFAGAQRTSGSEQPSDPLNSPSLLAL
A1 inh: caspase 3/7 activation in MEF A1-2A-BIM cells, primary screen, A1 inhibitor project, cell-based, luminescence, HTS | actives 0.066% (n = 330,000) | caspase activation, % (concentration not given with the values) | Caspase-Glo 3/7 luminescence, 3 h; percent of clofoctol response, vehicle zero | AID 2462, 2010;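 active = over half of replicate activation scores above 10%, or exactly half above 10 with the replicate mean above 10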
ADP-Glo artifact: ADP-Glo luciferase interference without Dyrk1A, dose response, artefact control for Dyrk1A inhibitor project, biochemical, luminescence, cherry-pick, set 02; 1,300 tested, under 10 active; ADP-Glo luciferase artifact assay, no Dyrk1A; AID 588348, 2011; AC50, µM (top dose mostly 12 µM), without a hit: top-dose activity change, negative = inhibition; shares compounds with DYRK1A inh;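 active = fitted half-maximal dose AC50 no more than ten times the top valid tested dose, with luminescence dropping as dose rises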
An asterisk follows results filed as active; ? = inconclusive; . = no result shown.

SMILES	DYRK1A inh	B2AR ag	dFosB act	A1 inh	ADP-Glo artifact
O=C(Nc1ccccc1-c1nc2ccccc2s1)c1cccnc1Cl	2.5	8.2	-13.5	-0.1	.
Cc1ccc(N2C(=O)C3CCC(C)(C2=O)C3(C)C)cc1 (stereo not drawn)	-6.0	-0.8	3.8	-0.3	.
S=C(Nc1cccnc1)Nc1cccc2cnccc12	60.1*	-4.0	3.4	0.9	9.4%
O=C1C2C(c3ccccc3)CC=CC2[C@H](c2ccoc2)N1Cc1ccccc1 (stereo partly drawn)	59.9*	23.4	3.3	-0.4	11.0%
O=C(N/N=C/c1cccc(O)c1)N/N=C/c1cccc(O)c1	53.7*	13.9	-13.9	-2.2	7.7%
COC(=O)[C@H](Cc1ccccc1)NC(=O)N1CCN(c2ccccc2)CC1	.	10.9	4.2	0.3	.
COc1ccc(NC(=S)Nc2cccc3cnccc23)cc1	56.0*	6.8	-4.8	1.1	7.4%
Cc1ccc(NC(=O)Cc2noc3ccccc23)cc1	1.9	-6.3	-8.0	-3.6	.
O=c1c(O)c(-c2ccc(O)c(O)c2)oc2cc(O)ccc12	87.7*	7.8	-2.8	.	8.6%
CCN(C(=O)COC(=O)c1ccc(=O)n(Cc2ccccc2)n1)C1CCCCC1	.	1.5	-6.9	0.5	.
O=C(NCc1ccco1)c1sc2ccccc2c1Cl	55.6*	-3.9	-15.9	?	10.3%
COc1ccc2c(Cl)c(C(N)=O)sc2c1	84.0*	3.1	-11.3	-2.1	8.5%
COc1cccc(Nc2ncnc3sc(C)cc23)c1	76.6*	-5.3	-3.8	0.0	11.4%
CN(C)CCN(C(=O)c1ccc2ccccc2c1)c1nc2ccc(Br)cc2s1	2.1	-7.2	14.9	-0.5	.
Nc1cc2c(cc1[N+](=O)[O-])-c1ccccc1C2=NO	79.8*	-15.2	?	.	7.1%
O=C(O)c1cc(Cl)c(Cl)cc1C(=O)N(Cc1ccccc1)Cc1ccccc1	-5.8	0.0	-10.9	-0.2	.
COc1ccccc1C(=O)NCCC(=O)Nc1cccc(S(=O)(=O)N2CCCC2)c1	.	-8.6	-7.0	-0.5	.
Cc1cccc(Nc2nc(NCc3ccco3)nc(N)c2[N+](=O)[O-])c1	17.4	-5.0	5.3	0.9	.
Cc1ccc2c(c1C)-c1c(ccc(C)c1C)C(=O)C2=O	54.4*	13.8	-28.8	.	9.4%
COc1ccc2c(Cl)c(C(=O)N/N=C/c3cccnc3)sc2c1	63.7*	-5.9	-17.1	-2.4	10.0%
Oc1ccc(/C=N/Nc2cc(N3CCCC3)nc(N3CCCC3)n2)cc1	11.6	12.8	13.1	-0.2	.
O=C(CSc1ncn[nH]1)NNC(=O)c1ccccc1	8.3	-9.2	-0.2	-0.2	.
Oc1cccc2c(-c3nn[nH]n3)ccnc12	69.5*	3.9	1.1	1.7	11.7%
OCC[C@H]1C[C@@H](O)[C@H](O)[C@@]2(CCc3ccccc3CO2)O1	-13.3	0.4	5.0	0.0	.
C=CCOc1ccccc1CN1CCN(CCc2ccccc2)C(CCO)C1 (stereo not drawn)	-0.4	-6.8	-12.2	-0.9	.
SMILES	DYRK1A inh	B2AR ag	dFosB act	A1 inh	ADP-Glo artifact
Cc1ccc(OCC(=O)NC2CCS(=O)(=O)C2)c(C)c1 (stereo not drawn)	-3.2	-3.0	-0.4	1.2	.
Cc1c(C(=O)Nc2ccccn2)sc2nc3n(c(=O)c12)CCC3	-10.4	-12.4	-18.6	-1.4	.
Cc1cc(Cn2nc(-c3ccccc3)cc2C(=O)NCc2cccc(Br)c2)on1	11.6	2.6	-1.5	1.6	.
COC(=O)c1sc(S(=O)(=O)N2CCN(c3ccccc3F)CC2)c(C(=O)OC)c1C	-3.0	2.7	4.1	1.4	.
O=S(=O)(Nc1cccc(-c2ccc3nncn3n2)c1)c1cc(F)ccc1F	6.6	8.1	-9.8	1.7	.
CC(=O)c1ccc(-c2cccc([C@H]3[C@@H]4C=CC[C@@H](C)[C@@H]4C(=O)N3Cc3ccccc3)c2)cc1	.	5.9	-10.8	.	.
Fc1ccc(NC(=S)Nc2cccc3cnccc23)cc1	59.5*	2.3	-4.8	-1.0	9.3%
Nc1c(C(=O)O)ccc2c1C(=O)c1ccccc1C2=O	88.4*	10.3	-11.9	-0.1	7.5%
O=C1c2ccccc2C(=O)c2c1ccc(O)c2O	59.7*	18.9	-19.4	.	7.0%
CCCCCCCCNC(C)C(O)c1ccc(SC(C)C)cc1 (stereo not drawn)	6.7	24.1	-10.5	-0.7	.
c1cncc(-c2ccc3[nH]ccc3c2)c1	54.8*	-3.7	-0.7	-0.1	7.0%
Cc1ccc(C(=O)Nc2cccc(C(F)(F)F)c2)cc1NC(=O)c1ccno1	-1.9	-7.7	-6.2	0.1	.
CCCCn1c(N)c(N(CC(C)C)C(=O)c2ccc(-c3ccc(C(C)=O)cc3)o2)c(=O)[nH]c1=O	.	8.3	-1.4	0.8	.
Cc1cccc(Nc2nc(N)c([N+](=O)[O-])c(N3CCC(C)CC3)n2)c1	50.3*	-5.8	13.2	2.3	6.4%
O=C(Nc1cccc(-c2nc3cccnc3s2)c1)c1cccnc1Cl	61.8*	37.2	-41.0	-0.4	7.8%
CC(=O)Nc1nc(-c2ccc3c(c2)OCO3)cs1	57.5*	0.8	-2.9	-2.7	10.3%
CCOc1ccc(C=NNC(=O)c2ccc(-n3cnnn3)cc2)cc1	.	-11.4	-3.7	-0.2	.
COc1c(O)ccc(/C=C(\C#N)c2nc3ccccc3[nH]2)c1[N+](=O)[O-]	72.5*	-17.9	-9.4	-5.1	8.2%
O=C(COc1ccc2ccc(=O)oc2c1)NCCc1c[nH]c2ccc(F)cc12	-3.3	-2.7	4.4	2.6	.
O=c1cc[nH]c2ccc(Cl)cc12	50.4*	-1.6	4.4	1.2	8.5%
CCOc1ccc(-c2c(C(=O)N/N=C/c3ccccc3)nnn2-c2nonc2N)cc1	-1.9	-2.7	1.2	0.0	.
O=C(NCCOc1ccccc1)C1=CC=CN2CCS(=O)(=O)N=C12	-2.3	-0.4	2.9	-0.3	.
CS(=O)(=O)Nc1ccc(C2=NN(S(C)(=O)=O)C(c3ccccc3)C2)cc1 (stereo not drawn)	.	0.5	-2.3	?	.
CN(C)/C=N/c1nc(-c2ccc3c(c2)OCO3)cs1	76.8*	-8.6	-0.1	-6.0	6.4%
CN(C)CCCN1C(=O)c2cc3ccccc3cc2C1=O	-9.3	-3.0	11.5	0.6	.
SMILES	DYRK1A inh	B2AR ag	dFosB act	A1 inh	ADP-Glo artifact
OCC[C@@H]1C[C@H](O)[C@@H](O)[C@@]2(CCc3ccccc3CO2)O1	51.8*	9.3	5.8	-0.6	7.1%
CCN1C[C@@H]2[C@@H]3C(=O)N(C)C(=O)[C@@H]3[C@](C)(C1=O)N2C(=O)c1ccc(C)cc1	-4.5	-0.8	5.9	.	.
COc1ccc(Cc2nc3ccc(C(=O)NCC(C)(C)OC)cc3o2)cc1	.	1.8	-1.4	-0.7	.
O=c1c(O)c(-c2ccc(O)cc2)oc2cc(O)cc(O)c12	59.0*	7.1	6.4	0.0	7.2%
Cc1ccccc1OCC(=O)Nc1cc(S(=O)(=O)N2CCOCC2)ccc1N1CCCC1	-0.5	10.7	-11.0	1.0	.
Fc1ccc(/C=C\c2nccc3c2[nH]c2ccccc23)cc1	.	8.1	.	2.3	.
